Our source for the startle values is the supplement of paper PMC9950053.

Structures are written as SMILES. Where a name gives a salt, the structure may show the parent alone.

This assay has as its system Danio rerio larvae (5 dpf). The assay is described as follows: startle (activity period 16 minus period 15, 20-s interval sound) minus DMSO control (percentage points); higher = stronger startle response than DMSO larvae. The note with it: 10 µM; exposure time: 3 h pre-incubation + 3 h imaging. As to the method:
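Wild-type 5 dpf zebrafish larvae (n=48 per drug, 96-well plates, 28.5 °C) were exposed to Tocris FDA-approved library compounds at 10 µM (0.1% DMSO) for 3 h before and 3 h during imaging. Images were taken every 6 s during visual (moving coloured lines) and acoustic stimuli, and larvae were tracked with the DeepLabCut-based Z-LaP Tracker. Each behavioural measure is the treated-group mean minus the DMSO vehicle control mean (n=844), in percentage points. This mapping covers compounds with 4-character plate codes.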
With `CCOC(=O)[C@H](CCc1ccccc1)N[C@H]1CCc2ccccc2N(CC(=O)O)C1=O` [Benazepril hydrochloride], the startle was -0.0488.
Regarding `Nc1nc(NC2CC2)c2ncn([C@H]3C=C[C@@H](CO)C3)c2n1` [Abacavir hemisulfate], the startle was found to be 6.4.
On to `CN(CCOc1ccc(CC2SC(=O)NC2=O)cc1)c1ccccn1` (stereo not given) [Rosiglitazone], for which the startle is -1.31.
On to `C[C@@H](O[C@H]1OCCN(Cc2n[nH]c(=O)[nH]2)[C@H]1c1ccc(F)cc1)c1cc(C(F)(F)F)cc(C(F)(F)F)c1` [Aprepitant], for which the startle is -6.24.
Regarding `CC(c1cc2ccccc2s1)N(O)C(N)=O` (stereo not given) [Zileuton], the startle is -0.862.
As for `CCCCCCCCc1ccc(CCC(N)(CO)CO)cc1`, the startle is -6.92.
Take `CC(=O)O[C@]1(C(C)=O)CC[C@H]2[C@@H]3C=C(C)C4=CC(=O)CC[C@]4(C)[C@H]3CC[C@@]21C` [Megestrol Acetate]: the startle was -12.5.
Regarding `NC(=O)c1ncn([C@@H]2O[C@H](CO)[C@@H](O)[C@H]2O)n1` [Ribavirin], the startle is 2.04.
With `COc1ccccc1OCCNCC(O)COc1cccc2[nH]c3ccccc3c12` (stereo not given) [Carvedilol] the figure was 3.72.
For `CN1CCC[C@@H]1CCO[C@](C)(c1ccccc1)c1ccc(Cl)cc1` [Clemastine fumarate], the startle was -7.64.
Turning to `Cc1cn([C@H]2C=C[C@@H](CO)O2)c(=O)[nH]c1=O` [Stavudine], the startle stood at 0.235.
Turning to `Cc1nc(-c2ccc(OCC(C)C)c(C#N)c2)sc1C(=O)O` [Febuxostat], the startle came to 3.79.
The value for `CCOc1ccccc1OCCN[C@H](C)Cc1ccc(OC)c(S(N)(=O)=O)c1` [Tamsulosin hydrochloride] was 1.92.
For `CC(=O)S[C@@H]1CC2=CC(=O)CC[C@]2(C)[C@H]2CC[C@@]3(C)[C@@H](CC[C@@]34CCC(=O)O4)[C@H]12` [Spironolactone], the startle was found to be 2.27.
Consider `O=c1[nH]c(=O)n([C@H]2C[C@H](O)[C@@H](CO)O2)cc1C(F)(F)F` [Trifluorothymidine], for which the startle came to 1.59.
Regarding `CC1=Nc2ccc(Cl)cc2S(=O)(=O)N1` [Diazoxide], the startle was -4.34.
`CCOC(=O)N1CCC(=C2c3ccc(Cl)cc3CCc3cccnc32)CC1` [Loratidine]: the startle turned out to be 8.94.
On to `O=C(Nc1c(Cl)cncc1Cl)c1ccc(OC(F)F)c(OCC2CC2)c1` [Roflumilast], for which the startle came to 3.93.
The value for `O=C(NCC1CCCCN1)c1cc(OCC(F)(F)F)ccc1OCC(F)(F)F` (stereo not given) [Flecainide acetate] was 4.84; that for `CCCCNc1cc(C(=O)O)cc(S(N)(=O)=O)c1Oc1ccccc1` [Bumetanide] was 3.28.
As for `COC(c1ccccc1)(c1ccccc1)[C@H](Oc1nc(C)cc(C)n1)C(=O)O` [Ambrisentan], the startle was 6.56.
Take `O=C1CCc2cc(OCCCCc3nnnn3C3CCCCC3)ccc2N1` [Cilostazol]: the startle turned out to be 1.37.
As to `CCC(=O)O[C@]1(C(=O)SCF)[C@H](C)C[C@H]2[C@@H]3C[C@H](F)C4=CC(=O)C=C[C@]4(C)[C@@]3(F)[C@@H](O)C[C@@]21C` [Fluticasone propionate], the startle was -2.41.
In the case of `CN(CCOc1ccc(NS(C)(=O)=O)cc1)CCc1ccc(NS(C)(=O)=O)cc1` [Dofetilide], the startle turned out to be 0.253.
On to `COc1ccc(Cl)cc1C(=O)NCCc1ccc(S(=O)(=O)NC(=O)NC2CCCCC2)cc1` [Glibenclamide], for which the startle was 8.34.
Turning to `CC(C)C(=O)OCC(=O)[C@@]12O[C@H](C3CCCCC3)O[C@@H]1C[C@H]1[C@@H]3CCC4=CC(=O)C=C[C@]4(C)[C@H]3[C@@H](O)C[C@@]12C` [Ciclesonide], the startle was -5.21.
With `CC(=O)Oc1ccccc1C(=O)O` [Aspirin] the figure was -4; with `CC(C)(C(=O)c1cccnc1)c1cccnc1` [Metyrapone], -0.289; with `Cc1ccc(-c2cc(C(F)(F)F)nn2-c2ccc(S(N)(=O)=O)cc2)cc1` [Celecoxib], -8.09.
For the compound `COc1cc2nc(N3CCN(C(=O)c4ccco4)CC3)nc(N)c2cc1OC` [Prazosin hydrochloride], the startle was 4.64.
As to `COc1c(C)c2c(c(O)c1C/C=C(\C)CCC(=O)OCCN1CCOCC1)C(=O)OC2` [Mycophenolate mofetil], the startle came to 3.22.
With `CCOC(=O)C1=C(C)NC(C)=C(C(=O)OC)C1c1cccc(Cl)c1Cl` (stereo not given) [Felodipine] the figure was 7.93.
For `Clc1ccccc1C(c1ccccc1)(c1ccccc1)n1ccnc1` [Clotrimazole], the startle is 4.43.
As to `COCCCOc1cc(C[C@@H](C[C@H](N)[C@@H](O)C[C@H](C(=O)NCC(C)(C)C(N)=O)C(C)C)C(C)C)ccc1OC` [Aliskiren hemifumarate], the startle stood at 0.496.
For `CC(=O)O[C@H]1C(=O)[C@@]2(C)[C@H]([C@H](OC(=O)c3ccccc3)[C@]3(O)C[C@H](OC(=O)[C@H](O)[C@@H](NC(=O)c4ccccc4)c4ccccc4)C(C)=C1C3(C)C)[C@]1(OC(C)=O)CO[C@@H]1C[C@@H]2O` [Taxol], the startle came out at 1.37.
With `Nc1ncn([C@H]2C[C@H](O)[C@@H](CO)O2)c(=O)n1` [Decitabine] the figure was -1.27; with `CC1(C)O[C@@H]2[C@@H](CO[C@@]3(COS(N)(=O)=O)OC(C)(C)O[C@@H]23)O1` [Topiramate], -0.863; with `CCCc1nc(C(C)(C)O)c(C(=O)O)n1Cc1ccc(-c2ccccc2-c2nnn[nH]2)cc1` [Olmesartan], 8.5.
As to `O=C(c1ccc(OCCN2CCCCC2)cc1)c1c(-c2ccc(O)cc2)sc2cc(O)ccc12` [Raloxifene hydrochloride], the startle was found to be 2.55.
In the case of `COc1cc2nc(N3CCN(C(=O)C4COc5ccccc5O4)CC3)nc(N)c2cc1OC` (stereo not given) [Doxazosin mesylate], the startle stood at 6.47.
